# From ChEMBL document CHEMBL3988442, “University of Dundee, Small-Polar-MMV Screening Library” (2021)
# In all, about 48,000 compounds went through this assay and about 13,000 (27%) showed an effect of 50% or more. This is one part of the list.
# Tested on: Wolbachia pipientis
# Assay: Anti-Wolbachia Cell-Based Screen
# Type: functional
# Design: scale not given: in the data most compounds retested in dose-response had high values
# Settings: 5 µM
row,Compound,Percent Effect [%]
1,CC(=O)N1CCN(Cn2nc(-c3ccc(F)cc3)oc2=O)CC1,6.471
2,COc1cccc(OC2CN(C(=O)c3cc(CC(C)C)nn3C)C2)c1,-45.28
3,O=C(NC1CCCC1)c1cc(Cn2cnc3ccccc32)on1,-23.61
4,COCCN1CCC2(CC1)CN(Cc1cccc(C)n1)C(=O)CO2,94.2
5,COc1c(CNCc2cccnc2OC(C)C)c(C(C)C)nn1C,2.472
6,CCS(=O)(=O)N1CCc2c(cccc2NCc2ncc[nH]2)C1,-10.34
7,COc1ccccc1[C@@H]1CN(CC(=O)N2CCCCC2)C[C@H]1C(=O)O,-14.69
8,Cc1ccsc1CN(CCN(C)C)Cc1ccccn1,2.739
9,Cc1cc(CN2CCN(CC3CC3)[C@@H]3CS(=O)(=O)C[C@@H]32)ccc1F,0.5835
10,c1coc(-c2[nH]c3ncccc3c2CN2CCCOCC2)c1,122.9
11,O=C(O)CCCN1C[C@@H](c2ccccc2F)[C@@]2(CCCCC(=O)N2)C1,110
12,Cn1c(C2CC2)nc2cc(NC(=O)C3(O)CCCC3)ccc21,-3.273
13,CCCN1CCc2nc(SCc3ccccc3F)[nH]c(=O)c2C1,16.02
14,COCCN(Cc1nccs1)C(=O)c1c(C)cc(C)[nH]c1=O,-6.144
15,O=C(O)C(F)(F)F.O=C(c1ccsc1)N1CCO[C@@H]2CN(Cc3cccs3)C[C@@H]2C1,14.76
16,CN(C)CCO[C@H]1C[C@@H](O)C12CCN(c1nccc3ccccc13)CC2,-5.816
17,COc1cccc(C(=O)N2CCCC2c2ncc3c(n2)CCN(C)C3)c1 (configuration not stated),114.1
18,Cc1nc[nH]c1-c1nc2cc(S(=O)(=O)N3CCCC3)ccc2n1C,-21.22
19,CN(CC1COc2ccccc2O1)C(=O)C1=NN(C)C(=O)CC1 (configuration not stated),-4.029
20,CN(C)C(=O)N1CCC2(CC1)NC(=O)c1ccccc12.Cl,-7.31
21,CCc1c(C(=O)N2CCN(C)[C@@H]3CS(=O)(=O)C[C@@H]32)[nH]c2ccccc12,-4.01
22,CCc1nc(CN2CCCN(c3ncnc4ccccc34)CC2)no1,29.73
23,Cc1nn(C)c(C)c1CN(C)C1CCN(c2ncnc3[nH]cnc23)CC1,0.8279

row,Compound,Percent Effect [%]
1,Cc1cc(CN2CCC(CNC(=O)c3ccc(O)c(Cl)c3)C2)[nH]n1 (configuration not stated),12.57
2,O=C(c1ccnnc1)N1C[C@@H](OCc2cccnc2)[C@H]2OCCC[C@H]21,85.61
3,Clc1ccccc1C1(c2ccnc(-c3ncccn3)n2)CCNCC1,-1.363
4,Cc1cc2c(cc1CN1CCCCC1CCn1ccnc1C)OCO2 (configuration not stated),17.86
5,COc1cc(OC)cc(-n2ccnc2-c2cc3n(n2)CCNC3)c1,-3.796
6,CSCc1noc(CN2CCC3(CC2)CC(=O)N(CC(C)C)C3)n1,6.142
7,CSCc1cccc(S(=O)(=O)NCc2cnn(C)c2C)c1,-8.017
8,Cc1cc(N2CCC(c3nnc(CN(C)C)n3C3CC3)CC2)ccn1,1.365
9,CN(Cc1ncc[nH]1)c1nc(-c2ccccn2)nc2c1CCNCC2,-0.01551
10,CNC(=O)CCCNCc1c(C)nn(C)c1N(C)C,-1.91
11,CC(C)(C)OCCN1CCCC1c1nc(Cc2ccc(F)cc2)no1 (configuration not stated),28.24
12,CCO[C@@H]1CC[C@H]2[C@H]1OCCN2S(=O)(=O)c1cn(C)cn1,-10.77
13,Cc1nn(CC(=O)N2CCN(c3ccccc3F)CC2)c(C)c1Cl,4.996
14,CC(C(=O)N1CCCN(c2ccc(C#N)cc2)CC1)n1cccn1 (configuration not stated),143.8
15,Cc1cccc(CN2C[C@@H]3CN(C(=O)c4cnccn4)C[C@@H]3C2=O)c1,-5.846
16,CCS(=O)(=O)N1CCc2c(cccc2NCc2nc(C)c(C)o2)C1,13.37
17,O=C1Nc2ccccc2CNC12CCN(CC1CC1)CC2,106.1
18,Cn1ncc(N2CCOCC2)c(Cl)c1=O,6.365
19,Cn1c(C2CCCN2C(=O)CN2CCCC2=O)nc2ccccc21 (configuration not stated),0.4362
20,Cc1nc(C2CCCN2CC(=O)NCCc2ccsc2)no1 (configuration not stated),-6.143
21,COC1CCN(C(=O)c2ccc3ncsc3c2)CC1,13.06
22,O=S(=O)(NCc1ccccc1Cn1cncn1)N1CCCCCC1,113.8
23,COc1ccc(Cc2ncc3c(n2)CN(C(=O)CCO)C3)cc1,-39.39

row,Compound,Percent Effect [%]
1,COc1ccc(C(O)CNC(=O)Cn2ccc(=O)n(C)c2=O)cc1 (configuration not stated),1.675
2,COc1ccc(C(=O)NCCCNc2ncccn2)c(OC)c1,-2.256
3,COCCOc1ccc(Cl)c(C(=O)N2CCN(CCO)CC2)n1,97.38
4,CC(C)C(=O)NC1CCCc2nc(N3CCOCC3)ncc21 (configuration not stated),72.33
5,CC(C)N1C[C@@H](F)[C@@H](OCc2nc3ncccc3[nH]2)C1,-12.53
6,Cc1nnc(NC(=O)CN2CCc3nn(C(C)C)c(=O)cc3C2)s1,104
7,COc1ncccc1CNC1CCc2c(ccc(=O)n2CC2CC2)C1.O=C(O)C(F)(F)F.O=C(O)C(F)(F)F (configuration not stated),98.83
8,Cn1cc(CN2CCCC3(CCN(C(=O)c4cnccn4)C3)C2)cn1.O=C(O)C(F)(F)F.O=C(O)C(F)(F)F (configuration not stated),-36.61
9,O=C(C1CC1)N1CCCC(c2nc(O)cc(-c3ccncc3)n2)C1 (configuration not stated),87.21
10,COc1cccc([C@@H]2CN(C3CCCC3)C[C@H]2C(=O)O)c1,-6.459
11,O=C(O)C(F)(F)F.O=C(O)C(F)(F)F.O=C(O)c1cc2c(nc1-c1cncnc1)CCN(C1CCOC1)CC2 (configuration not stated),-20.41
12,CC1(C)CC(NC(=O)c2cnn(-c3ccccc3F)c2N)CC(C)(C)N1,151.8
13,COCCNC(=O)[C@@H]1CC[C@@H]2[C@@H](CCN2Cc2cnn(C)c2)O1,-9.722
14,CN(C)CC1(O)CCCN(C(=O)c2ccccc2-n2cncn2)C1 (configuration not stated),-6.613
15,COc1c(C2CCCN2c2ncnc3sccc23)c(C)nn1C (configuration not stated),-10.8
16,Cc1ccc(N2CCN(C(=O)C3CN(C)C(=O)N3)CC2=O)cc1 (configuration not stated),99.53
17,Fc1ccccc1CN1CCC(c2n[nH]c(C3CC3)n2)CC1,-0.8499
18,NC(=O)NC1(C(=O)N2CCc3c(Cl)cccc3C2)CCCCC1,-13.57
19,O=C(O)[C@@]12CN(c3cnccn3)C[C@@H]1CN(C1CCCC1)C2,11.78
20,Cc1noc(C)c1S(=O)(=O)N1C[C@@H](C(=O)O)[C@H](c2ccccn2)C1,-14.24
21,CC1COCCN1C(=O)NCCn1ccnc1 (configuration not stated),4.662
